In the library only some 2.2% were active in any assay of this set; here they are far more common.
CRFBP-R2 block – blocks CRF-induced signaling of the CRF-BP/CRF-R2 complex. HEK293 CRF-R2/CRF-BP, CRF-induced calcium fluorescence. inhibition, % at 11.8 µM. actives 0.59% (n = 350,000). AID 588475;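 active means inhibition of the ligand-induced calcium signal above about 50% at the single tested concentration, limit read from the data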
cardiac RTF act – increases calcium sensitivity of human cardiac regulated thin filaments; P19429+P45379; IANBD-labeled TnC RTF fluorescence at EC20 calcium; 0% EC20 calcium, 100% full calcium; actives 0.24% (n = 340,000); activation, % at 7.2 µM; AID 493008;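 active means activation above the mean over all tested compounds plus 3 SD, cut at about 30% in these data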;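 further: rise in fluorescence read as greater calcium sensitivity of cardiac thin filaments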
Myeloid diff 2 – compounds promoting myeloid differentiation. actives 1% (n = 360,000). ER-HoxA9 myeloid progenitors, lysozyme-GFP differentiation, flow cytometry. calls only at 10 µM;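 active means normalized GFP-positive differentiation at or above the plate's own cutoff, the solvent-only control mean plus 3 SD; inconclusive means no clear call, values can overlap the other calls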;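 further: cells exposed to compound for four days before flow analysis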
CRFBP-R2 agonist – CRF-BP/CRF-R2 complex agonism | AID 588473 | HEK293 CRF-R2/CRF-BP, calcium dye fluorescence (FLIPR); percent of saturating CRF peptide response | actives 0.46% (n = 350,000) | activation, % at 13.2 µM;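 active means activation of at least 50%, plus an integration ratio under a set limit after plate pattern correction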
RTF Ca sens inh – cardiac RTF calcium desensitization. AID 493244. inhibition, % at 7.15 µM. actives 0.12% (n = 340,000). P19429+P45379. IANBD-labeled cardiac RTF, Ca2+ fluorescence;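 active means inhibition above the mean inhibition of all tested compounds plus 3 SD, cut at about 17% in these data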;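 further: assay run at fixed EC70 calcium of 1.6 mM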
Large screens that a line does not name were inactive.

O=C(O)CCNc1nc(C(F)(F)F)nc2ccccc12	Myeloid diff 2 active
O=C(NCC1CCCO1)c1cccs1 (stereo not drawn)	Myeloid diff 2 active
COc1ccc(Cn2cccc(NC(=O)Nc3cccc(OC)c3)c2=O)cc1	none
O=C(Nc1ccc(N2CCCCC2)c(Cl)c1)c1cccnc1	Myeloid diff 2 active
CCNC(=S)NNC(=O)CCc1nc2cc(Cl)ccc2n(Cc2ccccc2)c1=O	Myeloid diff 2 active
O=C(CNC(=O)c1sc2ccccc2c1Cl)NCc1cccc(C(F)(F)F)c1	none
N#CCc1ccc(C(=O)c2ccccc2F)s1	Myeloid diff 2 active
COC(=O)c1c(NC(=O)c2ccc(OC(C)C)cc2)sc2c1CC(C)(C)NC2(C)C	Myeloid diff 2 active
O=c1/c(=C\c2cc([N+](=O)[O-])cc([N+](=O)[O-])c2O)sc2nc3ccccc3n12	CRFBP-R2 block 60
NC(=S)N/N=C/c1ccc(-c2ccc(SC(F)F)cc2)o1	CRFBP-R2 block 58
O=C1/C(=C\c2ccc(O)cc2)SC(=S)N1Cc1ccccc1	Myeloid diff 2 active
OCCN(CCO)c1nc(N2CCCCC2)c2nc(N(CCO)CCO)nc(N3CCCCC3)c2n1	cardiac RTF act 177.3, CRFBP-R2 agonist 178.8
Cc1nn(Cc2ccccc2)c2ncccc12	none
COC1=C(Nc2ccc(OC)cc2)C(=O)c2ccccc2C1=O	none
O=C(Nc1nc2ccccc2s1)c1cccc(S(=O)(=O)N2CCc3ccccc32)c1	none
CCCOc1cccc(-c2nn(-c3ccccc3)cc2/C=C(\C#N)C(=O)NCCCn2ccnc2)c1	Myeloid diff 2 active
COc1ccc(C2NC(=O)NC(C)=C2C(=O)OC2CCC(C)CC2)cc1 (stereo not drawn)	none
CCCN1CNC(=S)N(CC2CCCO2)C1 (stereo not drawn)	none
CC(NC(=O)COC(=O)C12CC3CC(CC(Br)(C3)C1)C2)c1ccccc1 (stereo not drawn)	CRFBP-R2 block 62
N#CCSc1ccccc1NC(=O)COC(=O)Cc1c[nH]c2ccccc12	Myeloid diff 2 active
CN(C(=O)c1ccc(NC(=O)Cc2ccc(NC(=O)C3CCN(C(=O)CCc4ccccc4)CC3)cc2)cc1)C1CCCC1	Myeloid diff 2 active
COCCn1c(-c2ccc(-c3ccc([N+](=O)[O-])cc3Br)o2)nc2c1c(=O)[nH]c(=O)n2CC(C)C	Myeloid diff 2 active
CCOC(=O)c1nnn(CC(=O)N2N=C(c3ccccc3)CC2c2ccccc2)c1C(=O)OCC (stereo not drawn)	CRFBP-R2 block 71
COc1ccc(-c2cc(C(=O)N3CCN(c4ccccn4)CC3)c3ccccc3n2)cc1	Myeloid diff 2 active
Cc1ccccc1CN1C(=O)c2ccccc2Sc2ccc(C(=O)NCCN3CCOCC3)cc21	Myeloid diff 2 inconclusive
CCOc1ccc(CCNC(=O)COC(=O)c2ccc(OC(C)C)cc2)cc1OCC	none
C=CCNc1nc(C)c(CNc2c(C)cc(C)cc2C)nc1C#N	none
N#Cc1c(-c2ccccc2)c(C#N)c2nc3ccccc3n2c1N	Myeloid diff 2 active
CC(C)(C)C(=O)NC(=S)NNC(=O)c1ccc(Cl)cc1Cl	CRFBP-R2 agonist 129
Cn1cnc(S(=O)(=O)NCc2ccc(Br)cc2)c1	none
COc1ccc(CN2CCC[C@]3(N[C@H](c4ccc(OC)cc4)[C@@H]4C(=O)N(Cc5ccccc5)C(=O)[C@@H]43)C2=O)cc1	none (no result: cardiac RTF act, RTF Ca sens inh)
O=C(NCC(c1ccco1)N1CCCC1)c1cc2cc(Cl)ccc2o1 (stereo not drawn)	CRFBP-R2 agonist 57
CC(=O)Nc1ccc(CN2CCCC(CO)(Cc3cccc(Cl)c3)C2)cc1 (stereo not drawn)	CRFBP-R2 agonist 55.5
Cc1cc2oc(C(=O)NCC(c3ccco3)N3CCCC3)c(C)c2cc1C (stereo not drawn)	none (no result: cardiac RTF act, RTF Ca sens inh)
CCn1nnnc1SCC(=O)N1CCc2ccccc21	none
COc1ccc2cc1Oc1ccc(cc1)CC1c3c(cc(OC)c4c3Oc3cc5c(cc3O4)CCNC5C2)CCN1C (stereo not drawn)	Myeloid diff 2 active
CCN(CC)CCNc1ccc(CO)c2oc3ccccc3c(=O)c12	Myeloid diff 2 active (no result: cardiac RTF act, RTF Ca sens inh)
CCC1CCCCN1C(=O)CSc1nnc(CNC(=O)c2c(F)cccc2Cl)o1 (stereo not drawn)	none
CCCCN(CC)CCNC(=O)c1cc2cc3ccc(Cl)cc3nc2o1	Myeloid diff 2 active
CN(C(=O)c1ccc(NC(=O)Cc2ccc(NC(=O)C3CCCN(C(=O)C4CCCC4)C3)cc2)cc1)C1CC1 (stereo not drawn)	Myeloid diff 2 active
COC(=O)C1CC2=C(CCCC2=O)N(c2ccccc2)C1=O (stereo not drawn)	none
C[C@@H]1CN([C@@H](C)CO)C(=O)c2cc(Br)cnc2O[C@@H]1CN(C)S(=O)(=O)c1ccc(F)cc1	none (no result: cardiac RTF act, RTF Ca sens inh)
Cc1cc(C)n2nc(SCCOc3ccc(F)cc3)nc2n1	Myeloid diff 2 active
COC(=O)C1=CN(Cc2ccc(OC)cc2)C=C(C(=O)OC)C1c1cccs1	CRFBP-R2 block 111
CCC(=O)N1CCCC(C(=O)NS(=O)(=O)c2cc(C)c(Cl)cc2C)CC1 (stereo not drawn)	none (no result: CRFBP-R2 block, cardiac RTF act, CRFBP-R2 agonist, RTF Ca sens inh)
CC(=O)c1cccc(NS(=O)(=O)c2ccc3c(c2)N(C(C)=O)CCO3)c1	none
CCCCCCCN1C(Nc2ccccc2)=NC[C@@H]1CC(C)C	Myeloid diff 2 active
O=C(N/N=C/c1ccccc1C(=O)O)c1ccc(COc2cccc3cccnc23)cc1	Myeloid diff 2 active
CCOc1cccc(C2C(C(=O)c3ccc(C)o3)=C(O)C(=O)N2Cc2ccncc2)c1 (stereo not drawn)	none
OC(CSc1ccc(F)cc1)CN1CCN(c2ccccc2)CC1 (stereo not drawn)	none
COc1ccc(/C=C2/CC/C(=C\c3ccc(OC)c(OC)c3OC)C2=O)c(OC)c1OC	CRFBP-R2 agonist 52
COc1ccc(NC(=O)COC(=O)CCC2CCCC2)c(OC)c1	none
COc1ccc2nc(SCC(=O)NCc3ccc(S(N)(=O)=O)cc3)[nH]c2c1	none
Cc1ccccc1C(=O)N1CCC(C(=O)NC(C)c2ccc(-n3ccnc3)cc2)CC1 (stereo not drawn)	none
COc1cccc(Oc2ccc(OC)cc2C(=O)O)c1	CRFBP-R2 block 74
COc1cc(/C=C2\Oc3cc(O)ccc3C2=O)ccc1O	cardiac RTF act 41.2, CRFBP-R2 agonist 71.4
CS(=O)(=O)c1ccc(Cl)c(NC(=O)C2CCCCN2S(=O)(=O)c2ccccc2)c1 (stereo not drawn)	none
COc1ccc(OC)c(N/C(=N/C(=S)Nc2ccccc2)Nc2nc(C)cc(C)n2)c1	Myeloid diff 2 active (no result: cardiac RTF act, RTF Ca sens inh)
CC(C)COC(=O)N1CCCCC1c1cc(C(=O)NCc2ccccc2)no1 (stereo not drawn)	none (no result: CRFBP-R2 block, cardiac RTF act, CRFBP-R2 agonist, RTF Ca sens inh)
Cc1csc(NC(=O)Cc2ccccc2[N+](=O)[O-])n1	CRFBP-R2 agonist 208
C/C(=C\C=C(C#N)C#N)c1cc(C#N)c(N)o1	cardiac RTF act 149, CRFBP-R2 agonist 64
COC(=O)c1cccc(NC(=O)C2CCCN2C(=O)c2cccs2)c1 (stereo not drawn)	none
O=C(O)C1CCCCN1S(=O)(=O)c1ccccc1 (stereo not drawn)	none
O=C(c1cc2ccccc2[nH]1)N1CCOCC1	none
Cc1ccccc1N1CC(=O)N(c2ccccc2C)CC1=O	none

From PubChem
